Screening results as filed in PubChem.
DT40 TDP1 CPT = DT40-hTDP1 cell growth loss with CPT; chicken DT40 Tdp1-/-;hTDP1 cells + 20 nM CPT, ATP luminescence, 48 h; Potency, µM (doses to about 46.2 µM), usual class: inhibitors; hit rate 12% among 420,000; further: nearly all actives have a fitted effect of over 55% in size
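Cell growth measured by CellTiter-Glo luminescence after a minimum 48 h, 37 C compound exposure with 20 nM CPT in Tdp1-knockout DT40 cells stably expressing hTDP1, seeded 400/well; qHTS titration format.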
ATXN viability = reduces viability in counter-screen for ATXN expression inhibitors. S2 cells (HEK-293 line with an ATXN2-luciferase reporter) viability, CellTiter-Fluor protease fluorescence, 24 h. Potency, µM (doses to about 56.7 µM), actives largely listed as cytotoxic. hit rate 0.49% among 400,000. AID 651635; further: nearly all actives have a fitted effect of over 40% in size
HepG2 viability = HepG2 cytotoxicity, counter-screen for TGF-b inhibitors. hit rate 0.76% among 410,000. Potency, µM (top dose mostly 46.1 µM), actives largely listed as cytotoxic. HepG2 CAGA-GFP viability, ATP luminescence, 18 h
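CellTiter-Glo luminescence gave cytotoxicity after 18 hours at 37 degrees C. The cells were HepG2 CAGA-GFP in 1% FBS DMEM, stimulated with 500 pg/mL TGF-beta after compound addition. %Activity was normalised to no-cell wells (complete cell-killing) and DMSO (no toxicity), and curves were fitted and classified.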
TGFb SMAD3 inh = TGF-b pathway inhibition | HepG2 CAGA-GFP TGF-b/SMAD3 reporter, GFP fluorescence, 18 h; TGF-beta stimulated, 500 pg/mL final | hit rate 1.2% among 410,000 | Potency, µM (top dose mostly 46.1 µM), usual class: inhibitors; further: nearly all actives have a fitted effect of over 65% in size
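TGF-beta reporter screen: HEPG2 CAGA-GFP, 1% FBS, 500 pg/mL TGF-beta final, 18 h; per-cell GFP summed per well; curves fitted and categorized by class.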
ATXN2 expr inh = inhibitors of ATXN2 expression; HEK-293 ATXN2-luciferase reporter, luminescence, 24 h; Potency, µM (series often up to 57 µM), hits mostly inhibitors; hit rate 0.72% among 360,000; further: nearly all actives have a fitted effect of over 55% in size
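ATXN2-luciferase reporter cells (luciferase flanked by upstream and downstream ATXN2 gene portions) were treated 24 h at 37 °C with compounds at up to 57 uM. SteadyGlo luminescence gave expression; GF-AFC fluorescence gave viability.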
DT40 TDP1 no CPT = qHTS for Inhibitors of human tyrosyl-DNA phosphodiesterase 1 (TDP1): qHTS in cells in absence of CPT; DT40 Tdp1-/- hTDP1 cells, no CPT, ATP luminescence, 48 h; Potency, µM (top dose mostly 46.2 µM), hits mostly inhibitors; hit rate 15% among 420,000; further: nearly all actives have a fitted effect of over 55% in size
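Luminescent ATP content (CellTiter-Glo) served as the growth readout. Knockout chicken DT40 cells expressing human TDP1 were exposed to compounds without camptothecin for a minimum 48 hr at 37 °C.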
A number is an active result; [ ] = dose if it differs, or a comment. The list is not random: actives were taken first. Their share in the collection is about 17%. The call rests on the fitted dose curve; in most records, active means well fitted curve in the direction sought with a large enough effect; inconclusive means small, poorly fitted or top-dose-only effect, or another doubt; inactive means no such curve, though single readings can be large; an effect the other way counts as inactive or inconclusive.

`Cc1ccc(N2CCN(C(=O)c3cc(-c4ccc(F)cc4)[nH]c3C)CC2C)cc1` (stereo unspecified) gave DT40 TDP1 CPT inconclusive, ATXN viability inactive, HepG2 viability inactive, TGFb SMAD3 inh inconclusive, ATXN2 expr inh inactive and DT40 TDP1 no CPT 21µM.
CCS(=O)(=O)N1Cc2ccccc2CC1C(=O)Nc1ccc(F)cc1 (stereo unspecified) was read as DT40 TDP1 CPT inactive, ATXN viability inactive, HepG2 viability inactive, TGFb SMAD3 inh inactive and DT40 TDP1 no CPT inactive.
For Cc1nc(NC(=S)NC(=O)c2ccccc2)sc1C the results were DT40 TDP1 CPT inactive, ATXN viability inactive, HepG2 viability inactive, TGFb SMAD3 inh inactive, ATXN2 expr inh inactive and DT40 TDP1 no CPT inconclusive.
`CC(OC(=O)Cc1c(F)cccc1Cl)C(=O)NC1(C#N)CCCCC1` (stereo unspecified) gave DT40 TDP1 CPT inactive, ATXN viability inactive, HepG2 viability inactive, TGFb SMAD3 inh inactive, ATXN2 expr inh inactive and DT40 TDP1 no CPT inactive.
`O=C(Cc1ccccc1)NCCn1ccc2ccccc21` gave DT40 TDP1 CPT inactive, ATXN viability inactive, HepG2 viability inactive, TGFb SMAD3 inh inactive, ATXN2 expr inh inactive and DT40 TDP1 no CPT inconclusive.
`COCCNC(=O)C1CCCN(Cc2ccc(-c3ccccc3)cc2)CC1` (stereo unspecified) gave DT40 TDP1 CPT inconclusive, ATXN viability inactive, HepG2 viability inactive, TGFb SMAD3 inh inactive, ATXN2 expr inh inactive and DT40 TDP1 no CPT inactive.
Screening C/C(Cl)=C/Cc1c(C)[nH]c2c(ccc3ccccc32)c1=O returned DT40 TDP1 CPT inconclusive, ATXN viability inactive, HepG2 viability inactive, TGFb SMAD3 inh inactive and DT40 TDP1 no CPT 23µM.
`Cc1ccc(N2CC(C(=O)N3CCC4(CC3)CC(=O)c3ccccc3O4)CC2=O)cc1` (stereo unspecified) gave DT40 TDP1 CPT inconclusive, ATXN viability inactive, HepG2 viability inactive, TGFb SMAD3 inh inactive, ATXN2 expr inh inactive and DT40 TDP1 no CPT 23µM.
Screening O=C(CSc1nccc(=O)[nH]1)NCc1ccco1 returned DT40 TDP1 CPT inactive, ATXN viability inactive, HepG2 viability inactive, TGFb SMAD3 inh inactive and DT40 TDP1 no CPT inactive.
Screening COc1cccc(-n2nc(-c3ccnn3-c3ccccc3)c(=O)n(C)c2=O)c1 returned DT40 TDP1 CPT inactive, ATXN viability inactive, HepG2 viability inactive, TGFb SMAD3 inh inactive, ATXN2 expr inh inactive and DT40 TDP1 no CPT inconclusive.
Cc1cc(N2CCN(C(=O)Oc3ccc([N+](=O)[O-])cc3)CC2)c2ccccc2n1 was read as DT40 TDP1 CPT inconclusive, ATXN2 expr inh inactive and DT40 TDP1 no CPT 18.4µM.
Screening COc1ccc2c(CNCc3cccs3)c(C(=O)O)n(Cc3ccccc3C)c2c1 returned DT40 TDP1 CPT inconclusive, HepG2 viability inactive, TGFb SMAD3 inh inactive and DT40 TDP1 no CPT 2.91µM.
`CCOC(=O)Cc1c(C)nc2c(-c3ccccc3)c(-c3ccccc3)[nH]n2c1=O` gave DT40 TDP1 CPT inconclusive, ATXN viability inactive, HepG2 viability inactive, TGFb SMAD3 inh inactive, ATXN2 expr inh inactive and DT40 TDP1 no CPT 16.4µM.
`COc1nccc(NCc2ccccc2)c1C#N` gave DT40 TDP1 CPT inactive, ATXN viability inactive, HepG2 viability inactive, TGFb SMAD3 inh inactive and DT40 TDP1 no CPT inactive.
Screening Fc1ccccc1Nc1c2c(nc3ccccc13)CCC2 returned DT40 TDP1 CPT inconclusive, ATXN viability inconclusive, HepG2 viability inactive, TGFb SMAD3 inh inconclusive, ATXN2 expr inh inconclusive and DT40 TDP1 no CPT 20.6µM.
`COc1cc(CN2CCC3(CCC(CNC(=O)c4ccco4)O3)CC2)cc(OC)c1` (stereo unspecified) gave DT40 TDP1 CPT inactive, ATXN viability inactive and DT40 TDP1 no CPT inactive.
Screening Cc1c(C(=O)N(C)C2CCOC2)cnn1-c1ncc2c(n1)-c1ccccc1CCC2 (stereo unspecified) returned DT40 TDP1 CPT inactive[9.04 µM], ATXN viability inactive and DT40 TDP1 no CPT inactive.
For CC[C@@H]1CC2=C(C(=O)OC(C)(C)O2)[C@@H](c2ccc(Cl)cc2)O1 the results were DT40 TDP1 CPT inactive, ATXN viability inactive, ATXN2 expr inh inactive and DT40 TDP1 no CPT inactive.
For O=C(O)Cc1coc2ccc3ccccc3c12 the results were DT40 TDP1 CPT inactive, ATXN viability inactive, HepG2 viability inactive, TGFb SMAD3 inh inactive, ATXN2 expr inh inactive and DT40 TDP1 no CPT inactive.
CCOc1ccc(CNC(=O)Cn2ccc3cc(S(=O)(=O)N4CCCCC4)ccc32)cc1 was read as DT40 TDP1 CPT inconclusive, ATXN viability inconclusive, HepG2 viability inactive, TGFb SMAD3 inh inactive, ATXN2 expr inh inactive and DT40 TDP1 no CPT inconclusive.
For Cc1cccc(CSc2nnc([C@@H]3CCCN3)o2)c1 the results were DT40 TDP1 CPT inactive, ATXN viability inactive, HepG2 viability inactive, TGFb SMAD3 inh inactive, ATXN2 expr inh inactive and DT40 TDP1 no CPT inactive.
`Cc1ccc(CNC(=O)c2ccc(CSCc3ccc(Cl)cc3)o2)cc1` gave DT40 TDP1 CPT inconclusive, HepG2 viability inactive, TGFb SMAD3 inh inconclusive and DT40 TDP1 no CPT 16.4µM.
For CN(C)c1ccc(-c2ccc3ccccc3n2)cc1 the results were DT40 TDP1 CPT inactive, HepG2 viability inactive, TGFb SMAD3 inh inactive and DT40 TDP1 no CPT inactive.
`O=C(Nc1ccccn1)c1sc2cc([N+](=O)[O-])ccc2c1Cl` gave DT40 TDP1 CPT 23µM, ATXN viability inactive, HepG2 viability inactive, TGFb SMAD3 inh inactive and DT40 TDP1 no CPT inconclusive.
CC(C)Oc1ccc(CCN=C(N)N=C(N)N)cc1Cl was read as DT40 TDP1 CPT 10µM, ATXN viability inactive, HepG2 viability inactive, TGFb SMAD3 inh inactive and DT40 TDP1 no CPT 12µM.
Screening O=C(Nc1nccs1)c1sc2ccccc2c1Cl returned DT40 TDP1 CPT inconclusive, ATXN viability inconclusive, HepG2 viability inactive, TGFb SMAD3 inh inconclusive, ATXN2 expr inh inactive and DT40 TDP1 no CPT 21µM.
Screening CCN(c1ccccc1)S(=O)(=O)c1cccc(C(=O)NCC(c2ccc(OC)cc2)N2CCCCC2)c1 (stereo unspecified) returned DT40 TDP1 CPT 18µM, ATXN viability inconclusive, HepG2 viability inactive, TGFb SMAD3 inh inconclusive and DT40 TDP1 no CPT 8.2µM.
C/C(=N/OC(=O)c1ccccc1Br)c1ccc(C)cc1 was read as DT40 TDP1 CPT inactive, ATXN viability inactive, HepG2 viability inactive, TGFb SMAD3 inh inactive, ATXN2 expr inh inactive and DT40 TDP1 no CPT inactive.
Screening COc1ccc(CCN2C(=O)C(Oc3ccccc3C)C2c2ccc3c(c2)OCO3)cc1OC (stereo unspecified) returned DT40 TDP1 CPT 13µM, ATXN viability inactive, HepG2 viability inactive, TGFb SMAD3 inh inactive, ATXN2 expr inh inactive and DT40 TDP1 no CPT 16µM.
For C[C@H](O)[C@@H]1C(=O)N2CCc3c([nH]c4ccccc34)[C@@H]2C[C@@H]1N(C)S(=O)(=O)c1ccccc1 the results were DT40 TDP1 CPT inconclusive, ATXN viability inactive, HepG2 viability inactive, TGFb SMAD3 inh inactive, ATXN2 expr inh inactive and DT40 TDP1 no CPT 23µM.
